From PubChem BioAssay (Tox21)
Results filed as inconclusive are left out. The source made the active and inactive calls. Unless noted, the call rests on the fitted dose curve; in most records, active means well fitted curve in the direction sought with a large enough effect in the repeat runs; inconclusive means weak or mixed curves; inactive means no such curve, though single readings can be large; an effect the other way counts as inactive or inconclusive.

Tests used:
[1] = qHTS assay to identify small molecule agonists of the peroxisome proliferator-activated receptor delta (PPARd) signaling pathway - cell viability counter screen (AID 743211); further: nearly all actives have a fitted effect of over 55% in size
Procedure, shortened: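 Viability of GeneBLAzer PPARd UAS-bla HEK293H cells was assessed after 17 h compound incubation at 37C, using CellTiter-Glo reagent added after the reporter read and luminescence recorded 30 min later.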

[2] = qHTS assay to identify small molecule antagonists of the peroxisome proliferator-activated receptor delta (PPARd) signaling pathway - cell viability counter screen (AID 743213); further: nearly all actives have a fitted effect of over 50% in size
Procedure, shortened: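 In this counter screen, HEK293H cells carrying a UAS-beta-lactamase reporter are co-treated with test compounds and 300 nM L165041 (final) for 17 h at 37 C; cell viability is quantified by CellTiter-Glo luminescence.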

[3] = qHTS assay to identify small molecule agonists of the farnesoid-X-receptor (FXR) signaling pathway - cell viability counter screen (AID 743218); further: nearly all actives have a fitted effect of over 45% in size
Procedure, shortened: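 Viability of FXR-bla HEK 293T cells is measured by ATP-based CellTiter-Glo luminescence following 16 h compound treatment at 37 C and a prior 2 h room-temperature beta-lactamase substrate step.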

[4] = qHTS assay to identify small molecule antagonists of the farnesoid-X-receptor (FXR) signaling pathway - cell viability counter screen (AID 743221; active means well fitted cell-killing curve with a large enough effect in the repeat runs, not every such curve was filed as active; further: nearly all actives have a fitted effect of over 50% in size)
Procedure, shortened: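 Quantitative HTS of the Tox21 10K library run in parallel with the beta-lactamase reporter read. HEK 293T cells carrying a UAS-driven bla reporter got compound and 50 uM CDCA (final) for 16 h; ATP-based luminescence followed.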

[5] = biological target: Vitamin D3 receptor (Homo sapiens) (UniProt P11473); assay: qHTS assay to identify small molecule agonists of the vitamin D receptor (VDR) signaling pathway (AID 743222; calls by dose curve)
Procedure, shortened: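 Fluorescence from cleaved LiveBLAzer B/G FRET substrate served as readout. VDR-bla cells had been treated 16 h at 37C with test compounds in DMSO, following a 4 h settling period, and substrate was loaded for 2 h at RT.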

[6] = biological target: Vitamin D3 receptor (Homo sapiens) (UniProt P11473); assay: qHTS assay to identify small molecule antagonists of the vitamin D receptor (VDR) signaling pathway (AID 743223; active means well fitted inhibition curve with a large enough effect in the signal ratio in the repeat runs, not every such curve was filed as active; the % refers to the signal ratio)
Procedure, shortened: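 Fluorescence from LiveBLAzer B/G FRET substrate, read after 2 h at room temperature, reflects beta-lactamase reporter activity in VDR-bla cells treated 16 h at 37C with compounds and agonist 1alpha,25-dihydroxyvitamin D3 (3 nM final).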

[7] = qHTS assay to identify small molecule agonists of the vitamin D receptor (VDR) signaling pathway - cell viability counter screen (AID 743224); further: series mostly up to about 63 µM; nearly all actives have a fitted effect of over 50% in size
Procedure, shortened: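 Compounds were pin-transferred onto VDR-bla cells plated 4 h earlier; following 16 h incubation at 37C, cell viability was quantified by CellTiter-Glo luminescence after 30 min at room temperature.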

[8] = qHTS assay to identify small molecule antagonists of the vitamin D receptor (VDR) signaling pathway - cell viability counter screen (AID 743225); further: nearly all actives have a fitted effect of over 50% in size
Procedure, shortened: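 Cells (VDR-UAS-bla HEK 293T) are plated, rested 4 h at 37C, dosed with compound and 3 nM final 1-alpha,25-dihydroxy vitamin D3, and incubated 16 h. Viability is taken from CellTiter-Glo luminescence in the reporter wells.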

[9] = qHTS assay to identify small molecule agonists of the NFkB signaling pathway (AID 1159509; active means well fitted curve in the direction sought with a large enough effect in the signal ratio in the repeat runs, not every such curve was filed as active; the % refers to the signal ratio; further: series mostly up to about 61 µM)
Procedure, shortened: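 Readout: FRET fluorescence, 405 nm excitation, 460/530 nm emission; beta-lactamase expression disrupts FRET. Cells: ME-180 stably carrying NF-kB-driven bla reporter. Compound exposure 5 hr, 37 C, 5% CO2.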

[10] = qHTS assay to identify small molecule agonists of the endoplasmic reticulum stress response signaling pathway (AID 1159516; active means well fitted activation curve with a large enough effect in the signal ratio in the repeat runs, not every such curve was filed as active; the % refers to the signal ratio)
Procedure, shortened: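 Using a HeLa line with an ESRE-driven beta-lactamase gene, agonist activity was measured by FRET substrate fluorescence (460 and 530 nm emission) after cells were treated with compounds for 5 hr at 37 C and 5% CO2.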

[11] = qHTS assay to identify small molecule agonists of the endoplasmic reticulum stress response signaling pathway - cell viability counter screen (AID 1159517; calls by dose curve)
Procedure, shortened: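 After overnight attachment, ESRE-bla HeLa cells were treated with Tox21 library compounds for 5 hr. CellTiter-Glo luminescence, read 30 min post-addition at room temperature, reported viability.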

[12] = qHTS assay to identify small molecule antagonists of the retinoid-related orphan receptor gamma (ROR-gamma) signaling pathway - cell viability counter screen (AID 1159520); further: nearly all actives have a fitted effect of over 50% in size
Procedure, shortened: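 Cytotoxicity was read from cellular ATP (CellTiter-Glo luminescence) after 16 hr at 37 C with 1 uM doxycycline induction. The inducer was added 2 hr after compound transfer to Tet-on ROR gamma CHO cells.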

[13] = biological target: Nuclear receptor ROR-gamma (Homo sapiens) (UniProt P51449); assay: qHTS assay to identify small molecule antagonists of the retinoid-related orphan receptor gamma (ROR-gamma) signaling pathway (AID 1159521)
Procedure, shortened: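 RORγ antagonism is scored from reduced reporter luminescence in Tet-on CHO cells. Induction used 1 uM final doxycycline hyclate for 16 h at 37 C, following a 2 h compound exposure.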

[14] = qHTS assay to identify small molecule agonists of the AP-1 signaling pathway - cell viability counter screen (AID 1159525; calls by dose curve; further: nearly all actives have a fitted effect of over 55% in size)
Procedure, shortened: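 Intracellular ATP by Cell Titer Glo luminescence (30 min, RT) in the same ME-180 AP-1-bla wells after the 5 h compound exposure at 37 °C. Normalised to tetra n-octyl ammonium bromide and DMSO controls.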

[15] = qHTS assay to identify small molecule agonists of the AP-1 signaling pathway (AID 1159526; calls by dose curve)
[16] = biological target: Peroxisome proliferator-activated receptor delta (Homo sapiens) (UniProt Q03181); assay: qHTS assay to identify small molecule agonists of the peroxisome proliferator-activated receptor delta (PPARd) signaling pathway (AID 743212; calls by dose curve;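 further: HEK293H cells with PPARd UAS beta-lactamase reporter GeneBLAzer system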)
Procedure, shortened: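 Steps: seed PPARd-bla HEK293H cells; incubate 5 h, 37 C, 5% CO2; add compounds in DMSO; incubate, 37 C; add LiveBLAzer B/G FRET substrate; hold 2 h at room temperature; measure fluorescence.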

[17] = biological target: Peroxisome proliferator-activated receptor delta (Homo sapiens) (UniProt Q03181); assay: qHTS assay to identify small molecule antagonists of the peroxisome proliferator-activated receptor delta (PPARd) signaling pathway (AID 743215; active means well fitted inhibition curve with a large enough effect in the signal ratio in the repeat runs, not every such curve was filed as active; the % refers to the signal ratio;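 further: cells stimulated with agonist L165041 at 300 nM final during compound exposure; series mostly up to about 62 µM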)
Procedure, shortened: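 Plated HEK293H PPARd-bla cells rested 5 h at 37 C and 5% CO2. Compound, then agonist L165041 at 300 nM final, was added; 17 h at 37 C followed. Substrate loading, 2 h room temperature, fluorescence measured.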

[18] = biological target: Bile acid receptor (Homo sapiens) (UniProt Q96RI1); assay: qHTS assay to identify small molecule antagonists of the farnesoid-X-receptor (FXR) signaling pathway (AID 743217; active means well fitted inhibition curve with a large enough effect in the signal ratio in the repeat runs, not every such curve was filed as active; the % refers to the signal ratio)
Procedure, shortened: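 Screen of the Tox21 10K library in quantitative HTS format using FXR-UAS-bla HEK 293T reporter cells. Agonist chenodeoxycholic acid, 50 uM final, added with compounds; 16 h incubation at 37 °C; beta-lactamase FRET fluorescence measured.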

[19] = biological target: Bile acid receptor (Homo sapiens) (UniProt Q96RI1); assay: qHTS assay to identify small molecule agonists of the farnesoid-X-receptor (FXR) signaling pathway (AID 743220; active means well fitted activation curve with a large enough effect in the signal ratio in the repeat runs, not every such curve was filed as active; the % refers to the signal ratio)
Procedure, shortened: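 FXR-UAS-bla HEK 293T cells carrying a UAS-driven beta-lactamase reporter were plated for 5 h at 37C/5% CO2, then exposed to DMSO-dissolved Tox21 10K compounds for 16 h at 37C. A LiveBLAzer B/G FRET substrate was loaded for 2 h at room temperature before fluorescence reading.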

Measured: Potency

Chain of Peroxisome proliferator-activated receptor delta (Homo sapiens) (Q03181 whole entry, looked up): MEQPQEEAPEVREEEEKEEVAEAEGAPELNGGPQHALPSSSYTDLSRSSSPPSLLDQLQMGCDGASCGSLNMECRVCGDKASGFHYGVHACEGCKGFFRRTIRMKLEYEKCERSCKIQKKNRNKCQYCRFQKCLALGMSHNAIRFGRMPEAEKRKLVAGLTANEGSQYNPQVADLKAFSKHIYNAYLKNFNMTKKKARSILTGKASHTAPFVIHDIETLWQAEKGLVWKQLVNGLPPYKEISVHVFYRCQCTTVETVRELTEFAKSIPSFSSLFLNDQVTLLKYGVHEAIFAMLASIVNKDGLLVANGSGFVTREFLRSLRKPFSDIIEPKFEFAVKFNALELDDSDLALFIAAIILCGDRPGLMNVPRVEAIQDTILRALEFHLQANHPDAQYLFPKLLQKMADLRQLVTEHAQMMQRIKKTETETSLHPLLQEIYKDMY
Chain of Bile acid receptor (Homo sapiens) (Q96RI1 whole entry, looked up): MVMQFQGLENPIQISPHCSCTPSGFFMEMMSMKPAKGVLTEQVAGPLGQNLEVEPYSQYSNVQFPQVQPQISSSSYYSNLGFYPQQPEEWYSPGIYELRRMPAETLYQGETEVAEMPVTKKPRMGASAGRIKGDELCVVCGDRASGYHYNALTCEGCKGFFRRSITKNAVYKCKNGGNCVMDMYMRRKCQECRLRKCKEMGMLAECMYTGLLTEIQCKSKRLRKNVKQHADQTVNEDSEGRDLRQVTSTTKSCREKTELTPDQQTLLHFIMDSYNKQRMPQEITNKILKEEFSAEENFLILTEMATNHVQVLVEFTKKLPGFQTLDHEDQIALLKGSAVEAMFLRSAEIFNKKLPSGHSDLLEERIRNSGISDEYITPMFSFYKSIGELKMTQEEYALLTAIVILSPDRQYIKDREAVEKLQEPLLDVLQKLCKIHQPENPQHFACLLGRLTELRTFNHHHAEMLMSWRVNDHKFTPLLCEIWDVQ
Chain of Vitamin D3 receptor (Homo sapiens) (P11473 whole entry, looked up): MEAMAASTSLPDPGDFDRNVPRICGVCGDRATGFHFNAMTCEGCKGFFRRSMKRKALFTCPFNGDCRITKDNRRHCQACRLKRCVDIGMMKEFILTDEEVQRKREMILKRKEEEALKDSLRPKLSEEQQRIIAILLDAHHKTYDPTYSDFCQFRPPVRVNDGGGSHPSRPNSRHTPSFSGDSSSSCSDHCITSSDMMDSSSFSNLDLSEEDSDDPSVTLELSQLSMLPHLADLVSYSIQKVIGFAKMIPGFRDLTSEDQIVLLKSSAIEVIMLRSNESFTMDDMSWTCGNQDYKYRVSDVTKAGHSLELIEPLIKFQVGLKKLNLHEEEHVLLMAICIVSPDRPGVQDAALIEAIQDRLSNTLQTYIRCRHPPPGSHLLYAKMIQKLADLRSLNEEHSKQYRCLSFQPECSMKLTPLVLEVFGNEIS

NC(N)=NC(=O)c1nc(Cl)c(N)nc1N
not listed: [16] | [17] | [18] | [19]
inactive: all other assays above

NNC(=O)c1ccncc1
not listed: [7] | [18] | [19]
inactive: all other assays above

OC(Cn1cncn1)(Cn1cncn1)c1ccc(F)cc1F
not listed: [7] | [18] | [19]
inactive: all other assays above

CNC[C@H](O)c1cccc(O)c1
not listed: [13] | [16] | [17] | [18] | [19]
inactive: all other assays above

CC(=O)OCC(COC(C)=O)OC(C)=O
not listed: [7] | [18] | [19]
inactive: all other assays above

NS(=O)(=O)c1cc(C(=O)O)c(NCc2ccco2)cc1Cl
not listed: [7] | [17] | [18] | [19]
inactive: all other assays above

Cc1ccc(S(=O)(=O)NC(=O)NN2CCCCCC2)cc1
not listed: [7] | [18] | [19]
inactive: all other assays above

O=NO
not listed: [16] | [17] | [18] | [19]
inactive: all other assays above

O=c1ccc2ccccc2o1
not listed: [5] | [6] | [16] | [17]
inactive: all other assays above
